In article PMC4336329 (PLoS ONE, 2015):
Screen size: about 310,000 compounds; about 14,000 (4.5%) showed an effect of 50% or more. Effects have a minus sign here. The sample as a whole holds a higher share of strong results than the screen did.
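Note: peak tail current of the secondary pulse compared with the same well before compound.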

What follows are molecules tested against human ether-à-go-go-related gene (hERG) potassium channel (human, UniProt Q12809) (assay: primary screen, population patch clamp on CHO cells stably expressing hERG; higher = less effect of the substance).
human ether-à-go-go-related gene (hERG) potassium channel, sequence (Q12809 whole entry, looked up): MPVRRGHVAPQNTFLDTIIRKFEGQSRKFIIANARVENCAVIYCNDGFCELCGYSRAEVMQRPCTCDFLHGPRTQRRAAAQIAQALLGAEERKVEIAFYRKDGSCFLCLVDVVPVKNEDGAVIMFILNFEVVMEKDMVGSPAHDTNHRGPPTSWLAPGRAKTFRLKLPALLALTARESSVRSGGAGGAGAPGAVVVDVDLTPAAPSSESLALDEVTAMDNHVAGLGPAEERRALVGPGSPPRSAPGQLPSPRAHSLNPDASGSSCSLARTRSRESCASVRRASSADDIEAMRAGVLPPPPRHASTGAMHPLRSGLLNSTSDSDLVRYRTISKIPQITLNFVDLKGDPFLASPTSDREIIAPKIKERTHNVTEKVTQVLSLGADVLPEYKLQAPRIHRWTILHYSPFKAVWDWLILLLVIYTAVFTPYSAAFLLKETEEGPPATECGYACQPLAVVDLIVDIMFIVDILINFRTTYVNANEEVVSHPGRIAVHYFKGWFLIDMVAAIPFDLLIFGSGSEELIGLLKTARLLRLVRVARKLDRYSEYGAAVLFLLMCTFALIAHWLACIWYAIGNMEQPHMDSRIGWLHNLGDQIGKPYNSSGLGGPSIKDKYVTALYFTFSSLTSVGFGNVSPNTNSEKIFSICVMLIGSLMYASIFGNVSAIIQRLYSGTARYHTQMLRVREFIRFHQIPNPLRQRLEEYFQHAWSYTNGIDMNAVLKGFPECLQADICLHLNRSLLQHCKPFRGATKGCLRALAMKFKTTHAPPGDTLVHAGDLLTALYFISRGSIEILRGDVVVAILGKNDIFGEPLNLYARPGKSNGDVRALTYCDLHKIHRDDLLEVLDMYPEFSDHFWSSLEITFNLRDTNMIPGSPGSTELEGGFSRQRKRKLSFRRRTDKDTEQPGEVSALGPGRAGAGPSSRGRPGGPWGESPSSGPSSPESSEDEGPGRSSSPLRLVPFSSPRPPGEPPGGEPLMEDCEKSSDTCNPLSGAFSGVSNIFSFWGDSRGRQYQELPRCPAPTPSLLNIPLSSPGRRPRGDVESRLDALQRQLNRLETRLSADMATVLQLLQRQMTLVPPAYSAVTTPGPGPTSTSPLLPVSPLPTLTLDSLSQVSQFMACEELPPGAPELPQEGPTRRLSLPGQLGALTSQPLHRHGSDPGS
Protocol: Briefly, Chinese hamster ovary (CHO) cells stably expressing the hERG channel were dislodged from tissue culture flasks and dispensed into PPC plates. […] During the recording, background leak currents were estimated by a 100 ms step to -80 mV from an initial holding potential of -70 mV and subtracted from the subsequent current measurement. The campaign was conducted in two phases using slight differences in recording protocol. In the first phase, the initial voltage pulse used a 100 ms step to -30 mV from a holding potential of -70 mV, a 2 s conditioning step to +25 mV, and a 2 s test step to -30 mV. During the second phase of the screen, the potential during the conditioning step was raised to +45 mV. In both phases of the campaign, a secondary voltage pulse was applied using the same parameters as the second phase initial pulse. The initial and secondary pulses were applied in the absence of compound, and upon application of 1 μM and 10 μM test concentrations. […]
In the case of Nc1ccncc1, the “hERG current change (%, negative = inhibition) at 10uM” value is reported as 5%. In the case of CCCN(CC1CC1)C(=O)CCc1nnc(C(OC)c2ccccc2)o1 (stereo not shown), the “hERG current change (%, negative = inhibition) at 10uM” value is reported as -4.58%. In the case of CCN1CCN(C(=O)c2ccc(OC)c(S(=O)(=O)Nc3ccc(C)cc3)c2)CC1, the “hERG current change (%, negative = inhibition) at 10uM” value is reported as -18.4%. With Cc1ccc(NC(=O)COC(=O)COc2ccc3ccc(=O)oc3c2)cc1[N+](=O)[O-] the “hERG current change (%, negative = inhibition) at 10uM” value was 3.51%. C/C(=N\NC(=O)C1CCCN(S(=O)(=O)c2ccccc2)C1)c1ccccn1 (stereo not shown) was tested, and the “hERG current change (%, negative = inhibition) at 10uM” value was -20.8%. CCN1CCN(S(=O)(=O)Cc2ccccc2)CC1 was tested, and the “hERG current change (%, negative = inhibition) at 10uM” value was 8.52%. In the case of O=C(CC1C(=O)NCCN1CC1CCCCC1)NCc1ccc(F)cc1 (stereo not shown), the “hERG current change (%, negative = inhibition) at 10uM” value is reported as -20.3%. For Cc1ccccc1C(=O)Nc1ccnn1C1CCN(Cc2ccccn2)CC1, the “hERG current change (%, negative = inhibition) at 10uM” value was -33.9%. With Cc1cccc(NC(=O)CNC(=O)Cc2ccc(S(=O)(=O)N3CCOCC3)s2)c1C the “hERG current change (%, negative = inhibition) at 10uM” value was 5.91%. For COc1ccc(NC(=O)CS(=O)CC(=O)NCC2OCCc3ccccc32)cc1 (stereo not shown), the “hERG current change (%, negative = inhibition) at 10uM” value was 16.2%. In the case of O=C(CN(C(=O)c1ccccc1Cl)N1C(=O)C2C3C=CC(C3)C2C1=O)c1cccs1 (stereo not shown), the “hERG current change (%, negative = inhibition) at 10uM” value is reported as 7.25%. With Cc1cc(=O)c2cc(C(=O)c3ccccc3)ccc2[nH]1 the “hERG current change (%, negative = inhibition) at 10uM” value was -4.4%. For O=c1cc2c(nn1Cc1ccccc1)-c1ccccc1CC2, the “hERG current change (%, negative = inhibition) at 10uM” value was -17.6%. In the case of O=C(NCc1cccnc1)c1sc2ccccc2c1Cl, the “hERG current change (%, negative = inhibition) at 10uM” value is reported as -28.9%. With COc1ccc(/C=N/c2nc3ccccc3n2CCN2CCCCC2)cc1OC the “hERG current change (%, negative = inhibition) at 10uM” value was -14.3%. In the case of CCc1cc2c(s1)N(CC(=O)OC)C(=O)CN=C2c1ccccc1OC, the “hERG current change (%, negative = inhibition) at 10uM” value is reported as 10.7%. O=C(OCCOCCN=C1NS(=O)(=O)c2ccccc21)c1ccccc1 was tested, and the “hERG current change (%, negative = inhibition) at 10uM” value was 2.47%. In the case of Cc1ccccc1Nc1nc(N)nc(COC(=O)CCS(=O)(=O)c2ccccc2)n1, the “hERG current change (%, negative = inhibition) at 10uM” value is reported as -14.4%. CN(C)CCN(C(=O)c1ccco1)c1nc2cc3c(cc2s1)OCCO3.Cl was tested, and the “hERG current change (%, negative = inhibition) at 10uM” value was -32.8%. With O=C(O)/C=C/C(=O)Nc1ccc(Oc2ncnc3cc(Cl)ccc23)nc1 the “hERG current change (%, negative = inhibition) at 10uM” value was 18.4%. For O=[N+]([O-])c1ccc(NCc2ccccn2)nc1, the “hERG current change (%, negative = inhibition) at 10uM” value was -5.06%. With S=C(NCCSCc1c(Cl)cccc1Cl)Nc1ccccc1 the “hERG current change (%, negative = inhibition) at 10uM” value was -3.31%. With CCN1CCN(CCCNC(=O)c2cc3sccc3n2CC)CC1 the “hERG current change (%, negative = inhibition) at 10uM” value was -40.8%. In the case of CC(=O)Nc1ccc(SC[C@H](Cc2ccccc2)N2CC[C@@H](O)CCC2=O)cc1, the “hERG current change (%, negative = inhibition) at 10uM” value is reported as -7.75%. For CS(=O)(=O)Nc1ccc(C(=O)N2CCCC2)cc1, the “hERG current change (%, negative = inhibition) at 10uM” value was -7.75%. For COc1ccc(C(=O)NC2CC2)cc1OC1CCN(Cc2ccc(F)cc2F)CC1, the “hERG current change (%, negative = inhibition) at 10uM” value was -81.5%. With COc1ccc(C(=O)NCCN2C(=O)S/C(=C\c3cccnc3)C2=O)cc1[N+](=O)[O-] the “hERG current change (%, negative = inhibition) at 10uM” value was -63.8%. With O=C(CSc1nnc(Cn2c(=O)sc3ccccc32)n1-c1ccccc1)N1CCCCCC1 the “hERG current change (%, negative = inhibition) at 10uM” value was -12.5%. With COc1ccc(/C=C/C(=O)Nc2ccccc2C(=O)O)cc1 the “hERG current change (%, negative = inhibition) at 10uM” value was 7.91%. CCc1c(C)nc2ncnn2c1N1CCC(C(=O)Nc2ccc(C)cc2)CC1 was tested, and the “hERG current change (%, negative = inhibition) at 10uM” value was -55.9%. For CN1CCN(CC/C=C2/c3ccccc3Sc3ccc(S(=O)(=O)N(C)C)cc32)CC1, the “hERG current change (%, negative = inhibition) at 10uM” value was -64.7%. With FC(F)(F)c1cccc(-c2nnc3ccc(C(F)(F)F)cn23)c1 the “hERG current change (%, negative = inhibition) at 10uM” value was -65.2%. In the case of COc1ccccc1CN1CCC(CNS(=O)(=O)c2cc(-c3onc(C)c3C)ccc2OC)CC1, the “hERG current change (%, negative = inhibition) at 10uM” value is reported as -76.7%. In the case of O=C(NCCN1C(=O)S/C(=C\c2cccnc2)C1=O)c1cc(S(=O)(=O)N2CCOCC2)ccc1F, the “hERG current change (%, negative = inhibition) at 10uM” value is reported as -59%. Cc1ccc(C2(C)NC(=O)N(CC(=O)NNC(=O)c3ccoc3C)C2=O)cc1 (stereo not shown) was tested, and the “hERG current change (%, negative = inhibition) at 10uM” value was 26.6%. With CCn1cc(CN2CCC(n3nccc3NC(=O)CCOc3ccccc3)CC2)c(C)n1 the “hERG current change (%, negative = inhibition) at 10uM” value was 7.84%. For CN1CCN(C(=O)c2ccc3c(c2)N(Cc2ccccc2F)C(=O)c2ccccc2S3=O)CC1 (stereo not shown), the “hERG current change (%, negative = inhibition) at 10uM” value was 5.05%. O=C(NCCN1CCOCC1)c1ccc(CS(=O)(=O)c2ccc(Cl)cc2)o1 was tested, and the “hERG current change (%, negative = inhibition) at 10uM” value was -4.24%. With O=C(c1ccc(COc2ccccc2Cl)o1)N1CCCC1 the “hERG current change (%, negative = inhibition) at 10uM” value was -23.6%. In the case of c1ccc(CC2CCN(C3=Nc4cccc5cccc3c45)CC2)cc1, the “hERG current change (%, negative = inhibition) at 10uM” value is reported as -80%. With Nc1cc(N)nc(SCC(=O)Nc2ccccc2N2CCOCC2)n1 the “hERG current change (%, negative = inhibition) at 10uM” value was 2.73%. Cl.O=C1C2C3C=CC(C4CC34)C2C(=O)N1CCCCN1CCN(c2ccc(F)cc2)CC1 (stereo not shown) was tested, and the “hERG current change (%, negative = inhibition) at 10uM” value was -69.3%. In the case of CCCCOC(=O)Cn1c(=N)n(CCN2CCOCC2)c2ccccc21.Cl, the “hERG current change (%, negative = inhibition) at 10uM” value is reported as -36.3%. In the case of COC(=O)CN1C(=O)C2(OCCCO2)c2ccccc21, the “hERG current change (%, negative = inhibition) at 10uM” value is reported as -7.31%. For O=C(NCCc1ccccc1)C1CCN(C2CCN(Cc3ccc(CO)o3)CC2)CC1, the “hERG current change (%, negative = inhibition) at 10uM” value was 18.2%. With Cc1cc2nnc(SC3CCCCN(C(=O)c4ccc(F)cc4)C3=O)n2c2ccccc12 (stereo not shown) the “hERG current change (%, negative = inhibition) at 10uM” value was -13.2%.
